PubChem BioAssay (NCATS)
“And” between values parts separate entries of the source, which are not always exact repeats. Equal entries are not always repeated. Results filed as inconclusive are left out. Values without a mark were called inactive. Calls come from the whole dose curve; as a rule, active = well fitted inhibition curve with a large enough effect; inconclusive = small, poorly fitted or top-dose-only effect; inactive = flat fitted curve, though single readings scatter.

Assay: Drug repurposing screens with cells derived from glioblastoma tumor samples (AID 1345199); note: nearly all actives have a fitted effect of over 40% in size
Settings: GBM patient neurospheres viability, ATP luminescence, 48 h; at 20 µM (top of the series); tumour line C
Outline: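 Four patient lines of CD133+ GBM neurospheres were screened at several concentrations; hits were retested in those lines plus three slower-growing GBM lines, using 48-hour treatment and ATP-based viability.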
% is set by controls: 0 for no effect and ±100 for the full control effect.

| Compound | activity, negative = cell killing [%] |
| --- | --- |
| C[C@@H]1CC[C@@]2(OC1)O[C@H]1C[C@H]3[C@@H]4CC[C@H]5C[C@@H](O)CC[C@]5(C)[C@H]4CC(=O)[C@]3(C)[C@H]1[C@@H]2C | -26.8 |
| CC(CN(C)C)CN1c2ccccc2CCc2ccccc21 (centres undefined) | -0.604 |
| C[C@@H]1C[C@H]2[C@@H]3C[C@H](F)C4=CC(=O)C=C[C@]4(C)[C@@]3(F)[C@@H](O)C[C@]2(C)[C@@]1(O)C(=O)CO | 17.9 |
| NS(=O)(=O)c1cc2c(cc1Cl)NC(CSCc1ccccc1)=NS2(=O)=O | 5.29 |
| CCN(CC)C(C)CN1c2ccccc2Sc2ccccc21 (centres undefined) | -5.52 |

Same assay, conditions: GBM patient neurospheres viability, ATP luminescence, 48 h; at 21.2 µM (top of the series); tumour line B

| Compound | activity, negative = cell killing [%] |
| --- | --- |
| C[C@@H]1CC[C@@]2(OC1)O[C@H]1C[C@H]3[C@@H]4CC[C@H]5C[C@@H](O)CC[C@]5(C)[C@H]4CC(=O)[C@]3(C)[C@H]1[C@@H]2C | -15.7 |
| CC(CN(C)C)CN1c2ccccc2CCc2ccccc21 (centres undefined) | -19 |
| C[C@@H]1C[C@H]2[C@@H]3C[C@H](F)C4=CC(=O)C=C[C@]4(C)[C@@]3(F)[C@@H](O)C[C@]2(C)[C@@]1(O)C(=O)CO | -15.7 |
| NS(=O)(=O)c1cc2c(cc1Cl)NC(CSCc1ccccc1)=NS2(=O)=O | -6.25 |
| CCN(CC)C(C)CN1c2ccccc2Sc2ccccc21 (centres undefined) | -16.2 |

Same assay, conditions: GBM patient neurospheres viability, ATP luminescence, 48 h; at 21.2 µM (top of the series); tumour line D

| Compound | activity, negative = cell killing [%] |
| --- | --- |
| C[C@@H]1CC[C@@]2(OC1)O[C@H]1C[C@H]3[C@@H]4CC[C@H]5C[C@@H](O)CC[C@]5(C)[C@H]4CC(=O)[C@]3(C)[C@H]1[C@@H]2C | -22.8 |
| C[C@@H]1C[C@H]2[C@@H]3C[C@H](F)C4=CC(=O)C=C[C@]4(C)[C@@]3(F)[C@@H](O)C[C@]2(C)[C@@]1(O)C(=O)CO | -7.98 |
| NS(=O)(=O)c1cc2c(cc1Cl)NC(CSCc1ccccc1)=NS2(=O)=O | -24.5 |

Same assay, conditions: GBM patient neurospheres viability, ATP luminescence, 48 h; at 45.9 µM (top of the series); tumour line B

| Compound | activity, negative = cell killing |
| --- | --- |
| COc1ccc(Cl)cc1C(=O)NCCc1ccc(S(=O)(=O)NC(=O)NC2CCCCC2)cc1 | 5.08% |
| COc1ccc2cc1Oc1cc3c(cc1OC)CC[N+](C)(C)[C@H]3Cc1ccc(cc1)Oc1c(OC)c(OC)cc3c1[C@@H](C2)[N+](C)(C)CC3 | -14.8% |
| CC[C@@]1(c2ccccc2)NC(=O)N(C)C1=O | -13.7% |
| O=C1O[C@H]([C@@H](O)CO)C(O)=C1O | -10.4% and -5.65% |
| Cc1cccc(Nc2cc(Cl)nc(SCC(=O)O)n2)c1C | -5.07% |
| Cc1cc2nc3c(=O)[nH]c(=O)nc-3n(C[C@H](O)[C@H](O)[C@H](O)CO)c2cc1C | -19.3% and -6.89% |
| O=c1cc[nH]c(=S)[nH]1 | -6.45% |
| COc1cc(C)c(Cc2cnc(N)nc2N)cc1OC | -4.72% |
| CCCOC(=O)c1ccccc1 | -11.5% |
| CN1[C@@H]2CC[C@H]1CC(OC(=O)C(O)c1ccccc1)C2 (some centres undefined) | -0.798% and -13.6% and 4.01% |
| C[C@@H](O)[C@H](N)C(=O)O | -15.7% |
| NC(=O)N/N=C/c1ccc([N+](=O)[O-])o1 | 2.52% |
| CC(C)(O)c1ccccc1CC[C@@H](SCC1(CC(=O)O)CC1)c1cccc(/C=C/c2ccc3ccc(Cl)cc3n2)c1 | -2.34% |
| Cc1ncc(COP(=O)(O)O)c(C=O)c1O | -4.54% |
| O=C1NC(=O)[C@@]2(CCOc3ccc(F)cc32)N1 | -4.87% |
| CCN(CC)C(=O)Nc1ccc(OCC(O)CNC(C)(C)C)c(C(C)=O)c1 (centres undefined) | -20.9% |

| Compound | activity, negative = cell killing |
| --- | --- |
| O=C(O)COc1nn(Cc2ccccc2)c2ccccc12 | 0.429% |
| Nc1ccc(S(=O)(=O)Nc2ccccc2)cc1 | 11.7% |
| C[C@H](NC(CCc1ccccc1)C(=O)O)C(=O)N1CCC[C@H]1C(=O)O (some centres undefined) | -5.92% |
| O=C1NS(=O)(=O)c2ccccc21 | -3.37% |
| CCCCc1ncc(/C=C(\Cc2cccs2)C(=O)O)n1Cc1ccc(C(=O)O)cc1 | -7.78% |
| OCC(CO)N[C@H]1C[C@](O)(CO)[C@@H](O)[C@H](O)[C@H]1O | -9.88% |
| CNC(=O)Oc1ccc2c(c1)[C@]1(C)CCN(C)[C@@H]1N2C | -15.9% |
| O=C(O)CC(O)C(=O)O (centres undefined) | -10.7% |
| O=C(O)[C@@H]1CSCN1 | 0.874% |
| Nc1ccc(S(=O)(=O)Nc2nccs2)cc1 | -4.74% |
| CN(C)CCOC(C)(c1ccccc1)c1ccccn1 (centres undefined) | -6.13% |
| CC(O)COc1ccccc1 (centres undefined) | -16.3% |
| Cc1cccc(C)c1NC(=O)CN(CC(=O)O)CC(=O)O | 1.75% |
| CN(C)CCN(Cc1ccccc1)c1ccccn1 | -8.05% |
| COc1ccc2[nH]c(S(=O)Cc3ncc(C)c(OC)c3C)nc2n1 (centres undefined) | -28.9% |
